# Several values for one entry are separate records, joined by “and”; a condition that tells them apart may be missing. Equal values may be shown once. About 2,000 (36%) of roughly 5,500 compounds were called active. Inconclusive results (about 18%) are left out. The list shows a part of the results. Unmarked numbers belong to inactive results. Cut-off read from the data, not from the text of the source: active = normalized growth mostly below about 0.91 (no sharp cut-off); inconclusive = no clear call, values can overlap the other calls; inactive = mostly above about 0.92.
# Assay: chemical genetic growth profiling, strain panel (AID 1159580);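 note: tested at 20 µM; growth read once vehicle control cultures reached saturation at 30 °C; 1 = growth at the plate median or of vehicle wells; lower values mean less growth of the strain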
# Details: S. cerevisiae deletion strains, growth OD
smiles,measurement,setting,value
CC1=CC2C(C(C)C)CCC(C)(O)C2CC1 (configuration not stated),normalized growth,"locus YAL013W, strain DEP1, active compounds read low",1
same,normalized growth,"locus YAL021C, strain ccr4, active compounds read low",0.981
same,normalized growth,"locus YAL026C, strain drs2, active compounds read low",1.01
same,normalized growth,"locus YAL030W, strain snc1, active compounds read low",0.989
same,normalized growth,"locus YBL061C, strain skt5, active compounds read low",0.991
same,normalized growth,"locus YBR009C, strain hhf1, active compounds read low",0.97
same,normalized growth,"locus YBR021W, strain FUR4, active compounds read low",0.999
same,normalized growth,"locus YBR023C, strain chs3, active compounds read low",0.945
same,normalized growth,"locus YBR171W, strain sec66, active compounds read low",0.974
same,normalized growth,"locus YBR229C, strain ROT2, active compounds read low",0.949
same,normalized growth,"locus YBR231C, strain swc5, active compounds read low",1.02
same,normalized growth,"locus YBR279W, strain paf1, active compounds read low",0.988
same,normalized growth,"locus YCL011C, strain gbp2, active compounds read low",0.998
same,normalized growth,"locus YCL016C, strain dcc1, active compounds read low",0.972
same,normalized growth,"locus YCL029C, strain bik1, active compounds read low",0.953
same,normalized growth,"locus YCL061C, strain MRC1, active compounds read low",1.01
same,normalized growth,"locus YCL069W, strain vba3, active compounds read low",0.981
same,normalized growth,"locus YCR088W, strain abp1, active compounds read low",0.996
same,normalized growth,"locus YDL005C, strain med2, active compounds read low",0.998
same,normalized growth,"locus YDL035C, strain GPR1, active compounds read low",0.963
same,normalized growth,"locus YDL040C, strain nat1, active compounds read low",0.987
same,normalized growth,"locus YDL074C, strain BRE1, active compounds read low",0.97
same,normalized growth,"locus YDL101C, strain DUN1, active compounds read low",0.977
same,normalized growth,"locus YDL134C, strain PPH21, active compounds read low",1.01
same,normalized growth,"locus YDL185W, strain tfp1, active compounds read low",0.972
same,normalized growth,"locus YDL192W, strain arf1, active compounds read low",0.934
same,normalized growth,"locus YDR001C, strain nth1, active compounds read low",0.992
same,normalized growth,"locus YDR069C, strain doa4, active compounds read low",1.01
same,normalized growth,"locus YDR101C, strain arx1, active compounds read low",0.969
same,normalized growth,"locus YDR137W, strain rgp1, active compounds read low",0.771 (active)
same,normalized growth,"locus YDR159W, strain sac3, active compounds read low",0.915
same,normalized growth,"locus YDR162C, strain NBP2, active compounds read low",0.956
same,normalized growth,"locus YDR195W, strain ref2",1.03
same,normalized growth,"locus YDR297W, strain sur2, active compounds read low",0.979
same,normalized growth,"locus YDR318W, strain mcm21, active compounds read low",0.959
same,normalized growth,"locus YDR334W, strain swr1, active compounds read low",1.03
same,normalized growth,"locus YDR335W, strain msn5, active compounds read low",0.977
same,normalized growth,"locus YDR388W, active compounds read low",0.985
same,normalized growth,"locus YDR392W, strain spt3, active compounds read low",0.59 (active)
same,normalized growth,"locus YDR502C, strain sam2, active compounds read low",1.02
same,normalized growth,"locus YEL003W, strain gim4, active compounds read low",1
same,normalized growth,"locus YEL037C, strain rad23, active compounds read low",0.997
same,normalized growth,"locus YEL061C, strain CIN8 (second series), active compounds read low",1
same,normalized growth,"locus YEL061C, strain CIN8, active compounds read low",0.974
same,normalized growth,"locus YER015W, strain faa2, active compounds read low",0.991
same,normalized growth,"locus YER016W, strain bim1, active compounds read low",0.998
same,normalized growth,"locus YER110C, active compounds read low",0.966
same,normalized growth,"locus YER111C, strain swi4, active compounds read low",0.995
same,normalized growth,"locus YER155C, strain BEM2 (second series), active compounds read low",0.875
same,normalized growth,"locus YER155C, strain BEM2, active compounds read low",0.992
same,normalized growth,"locus YER167W, strain BCK2, active compounds read low",0.977
same,normalized growth,"locus YFR010W, strain ubp6, active compounds read low",1.1
same,normalized growth,"locus YGL078C, strain dbp3, active compounds read low",1.02
same,normalized growth,"locus YGL086W, strain mad1, active compounds read low",0.978
same,normalized growth,"locus YGL167C, strain pmr1, active compounds read low",0.98
same,normalized growth,"locus YGL173C, strain kem1, active compounds read low",0.994
same,normalized growth,"locus YGL227W, strain vid30, active compounds read low",0.991
same,normalized growth,"locus YGL240W, strain doc1, active compounds read low",0.959
same,normalized growth,"locus YGL248W, strain PDE1, active compounds read low",1.02
same,normalized growth,"locus YGL253W, strain hxk2, active compounds read low",0.998
same,normalized growth,"locus YGR078C, strain PAC10, active compounds read low",0.981
same,normalized growth,"locus YGR135W, strain pre9, active compounds read low",1.08
same,normalized growth,"locus YGR229C, strain SMI1, active compounds read low",0.969
same,normalized growth,"locus YGR252W, strain gcn5, active compounds read low",1.06
same,normalized growth,"locus YHR013C, strain ard1, active compounds read low",1.08
same,normalized growth,"locus YHR027C, strain rpn1, active compounds read low",1.01
same,normalized growth,"locus YHR030C, strain SLT2, active compounds read low",1 and 0.93
same,normalized growth,"locus YHR079C, strain IRE1 (second series), active compounds read low",0.987
same,normalized growth,"locus YHR079C, strain IRE1, active compounds read low",0.918
same,normalized growth,"locus YHR094C, strain hxt1, active compounds read low",0.983
same,normalized growth,"locus YHR129C, strain ARP1, active compounds read low",0.993
same,normalized growth,"locus YHR142W, strain chs7, active compounds read low",0.916
same,normalized growth,"locus YHR200W, strain rpn10, active compounds read low",1
same,normalized growth,"locus YIL066C, strain RNR3, active compounds read low",0.968
same,normalized growth,"locus YIL073C, strain SPO22, active compounds read low",1.04
same,normalized growth,"locus YIL125W, strain kgd1, active compounds read low",0.961
same,normalized growth,"locus YIR030C, strain dcg1, active compounds read low",0.981
same,normalized growth,"locus YJL092W, strain hpr5, active compounds read low",0.996
same,normalized growth,"locus YJL095W, strain BCK1 (second series), active compounds read low",0.995
same,normalized growth,"locus YJL095W, strain BCK1, active compounds read low",1.05 and 0.947
same,normalized growth,"locus YJL115W, strain asf1, active compounds read low",1
same,normalized growth,"locus YJL129C, strain trk1, active compounds read low",1.01
same,normalized growth,"locus YJL134W, strain LCB3, active compounds read low",0.979
same,normalized growth,"locus YJL154C, strain vps35, active compounds read low",0.998
same,normalized growth,"locus YJL164C, strain tpk1, active compounds read low",0.942
same,normalized growth,"locus YJL166W, strain qcr8, active compounds read low",0.979
same,normalized growth,"locus YJL168C, strain set2, active compounds read low",0.992
